The values below come from PubChem BioAssay (NCI).

This is part of a sample that, as a whole, favours compounds with a hit. Of some 83,000 tested, about 20% had one in any assay.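 Compound tested at a single concentration for 48 hours in 96-well plates; a percent growth value below 10 was scored as active.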 Activity calls are given as the source filed them.

Some test systems named below: DU-145 prostate; K-562 leukemia; MALME-3M melanoma; MDA-MB-231 breast; RXF 393 renal; SF-268 CNS; SF-295 CNS; SF-539 CNS; UACC-257 melanoma; M14 melanoma; HCT-15 colon; HT29 colon; SNB-75 CNS; SNB-19 CNS; U251 CNS; PC-3 prostate; SK-MEL-5 melanoma; UACC-62 melanoma; LOX IMVI melanoma; SK-MEL-28 melanoma.
What all share (experiment): NCI-60 one-dose screen, 48 h (100 = growth as untreated, 0 = no growth, -100 = all killed)
Common to all, as to details: 10 µM unless noted

As for `COc1ccc(OC)c(-c2nc(SCC(=O)c3ccc(C#N)cc3)[nH]c(=O)c2C#N)c1`, the growth with DU-145 prostate is 99.6% (inactive); in the assay with K-562 leukemia, 111% (inactive); with MALME-3M melanoma, 97.8% (inactive); with MDA-MB-231 breast, 101% (inactive); in the assay on RXF 393 renal it was 105% (inactive); in the assay with SF-268 CNS, 93.3% (inactive). In addition, the growth in the assay with SF-295 CNS is 99.5% (inactive); with SF-539 CNS, 93.8% (inactive); in the assay on UACC-257 melanoma it was 99.9% (inactive); with M14 melanoma it was 91.7% (inactive); with HCT-15 colon, 96.9% (inactive); with HT29 colon, 108% (inactive). The growth in the assay on SNB-75 CNS was 93.7% (inactive); in the assay on SNB-19 CNS, 97.6% (inactive); with U251 CNS, 103% (inactive); with PC-3 prostate, 94.5% (inactive); in the assay with SK-MEL-5 melanoma, 106% (inactive); in the assay with UACC-62 melanoma it was 94.7% (inactive). The figures for the growth in the assay on LOX IMVI melanoma and in the assay with SK-MEL-28 melanoma were 94.7% (inactive) and 102% (inactive), respectively.

On to `CC(C)(Sc1cc(C(C)(C)C)c(OC(=O)CCCC(=O)O)c(C(C)(C)C)c1)Sc1cc(C(C)(C)C)c(OC(=O)CCCC(=O)O)c(C(C)(C)C)c1`, for which the growth in the assay on DU-145 prostate is 51.4% (inactive); with K-562 leukemia it was 35.1% (inactive); in the assay on MALME-3M melanoma it was 46.2% (inactive); with MDA-MB-231 breast it was 57.8% (inactive); with RXF 393 renal, 37.6% (inactive); in the assay on SF-268 CNS, 28.6% (inactive). The growth is 33.7% (inactive) in the assay with SF-295 CNS; 6.97% (active) with SF-539 CNS; 46.7% (inactive) in the assay on UACC-257 melanoma; 45.5% (inactive) in the assay on M14 melanoma; 7.28% (active) in the assay on HCT-15 colon; 26.9% (inactive) in the assay on HT29 colon. Further, the growth was 68% (inactive) with SNB-75 CNS; 29.6% (inactive) in the assay with SNB-19 CNS; 14.4% (inactive) in the assay on U251 CNS; 36.2% (inactive) in the assay on PC-3 prostate; -3.74% (active) with SK-MEL-5 melanoma; -19.7% (active) in the assay on UACC-62 melanoma. The growth in the assay on LOX IMVI melanoma is 27.1% (inactive); in the assay with SK-MEL-28 melanoma, 24.9% (inactive).

Consider `COc1cc2cc(NCc3cccc(Cl)c3)nc(C)c2cc1OC`, for which the growth with DU-145 prostate was 62.8% (inactive); with K-562 leukemia, 8.28% (active); in the assay with MALME-3M melanoma, 80.6% (inactive); in the assay on MDA-MB-231 breast it was 41.6% (inactive); with RXF 393 renal it was 40.3% (inactive); with SF-268 CNS it was 41.3% (inactive). The growth in the assay with SF-295 CNS is 26.1% (inactive); with SF-539 CNS it was 5.02% (active); in the assay with UACC-257 melanoma, 69.8% (inactive); in the assay on M14 melanoma it was 29.4% (inactive); in the assay with HCT-15 colon it was 48.2% (inactive); in the assay on HT29 colon it was 3.17% (active). Also, the growth with SNB-75 CNS is 65.9% (inactive); with SNB-19 CNS it was 48.8% (inactive); in the assay with U251 CNS it was 31.1% (inactive); with PC-3 prostate it was 50.1% (inactive); with SK-MEL-5 melanoma, 43.4% (inactive); in the assay with UACC-62 melanoma, 14.4% (inactive). Moreover, the growth was 0.852% (active) with LOX IMVI melanoma and 33.3% (inactive) with SK-MEL-28 melanoma.

For the compound `O=C(c1nn(-c2ccccc2)c2c1CC(NCc1ccc(F)cc1)CC2)N1CCCCC1` (stereo not given), the growth was 108% (inactive) in the assay on DU-145 prostate; 91% (inactive) in the assay with K-562 leukemia; 102% (inactive) in the assay on MALME-3M melanoma; 110% (inactive) in the assay with MDA-MB-231 breast; 107% (inactive) with RXF 393 renal; 93% (inactive) in the assay on SF-268 CNS. In addition, the growth in the assay on SF-295 CNS is 102% (inactive); with SF-539 CNS, 106% (inactive); with UACC-257 melanoma, 101% (inactive); in the assay with M14 melanoma it was 95.3% (inactive); in the assay on HCT-15 colon, 99.5% (inactive); in the assay with HT29 colon, 101% (inactive). The growth in the assay on SNB-75 CNS was 84.5% (inactive); in the assay on SNB-19 CNS, 101% (inactive); in the assay with U251 CNS, 95.7% (inactive); with PC-3 prostate, 93.5% (inactive); with SK-MEL-5 melanoma, 96% (inactive); in the assay with UACC-62 melanoma, 110% (inactive). In addition, the figures for the growth in the assay on LOX IMVI melanoma and in the assay with SK-MEL-28 melanoma were 99.1% (inactive) and 117% (inactive), respectively.

For `COC(=O)c1c(C)c2n(c1C)C(=O)C(c1ccccc1)=C2`, the growth with DU-145 prostate is 97.9% (inactive); in the assay with K-562 leukemia it was 74.8% (inactive); in the assay with MALME-3M melanoma, 82.1% (inactive); in the assay with MDA-MB-231 breast it was 60.5% (inactive); in the assay with RXF 393 renal it was 82.3% (inactive); with SF-268 CNS it was 103% (inactive). In addition, the growth in the assay with SF-295 CNS is 79.9% (inactive); in the assay with SF-539 CNS, 87.6% (inactive); with UACC-257 melanoma, 18.1% (inactive); in the assay on M14 melanoma, 86.3% (inactive); in the assay with HCT-15 colon, 80.4% (inactive); in the assay on HT29 colon it was 87.1% (inactive). Moreover, the growth with SNB-75 CNS was 53.2% (inactive); in the assay with SNB-19 CNS, 85.7% (inactive); in the assay on U251 CNS, 93.2% (inactive); with PC-3 prostate, 84.4% (inactive); with SK-MEL-5 melanoma, 84.2% (inactive); in the assay with UACC-62 melanoma, 58.7% (inactive). For the same compound, the growth with LOX IMVI melanoma is 73.8% (inactive); in the assay on SK-MEL-28 melanoma, 91.2% (inactive).

Turning to `COC(=O)/C=C1/SC(=Nc2ccc(C(F)(F)F)cc2)N(CCc2c[nH]c3ccc(O)cc23)C1=O`, the growth in the assay with DU-145 prostate was 12.7% (inactive); in the assay with K-562 leukemia, 19.9% (inactive); in the assay with MALME-3M melanoma, -13.8% (active); in the assay on MDA-MB-231 breast, -13.9% (active); in the assay on RXF 393 renal, -50.9% (active); in the assay on SF-268 CNS, -5.68% (active). In addition, the growth was 14.2% (inactive) with SF-295 CNS; -37.3% (active) in the assay with SF-539 CNS; 9.58% (active) with UACC-257 melanoma; 0.0712% (active) in the assay with M14 melanoma; 3.12% (active) in the assay with HCT-15 colon; -49.9% (active) with HT29 colon. The growth in the assay on SNB-75 CNS was -3.46% (active); in the assay on SNB-19 CNS it was -2.49% (active); in the assay on U251 CNS, -37.7% (active); with PC-3 prostate it was -33.8% (active); in the assay with SK-MEL-5 melanoma, -61.9% (active); in the assay on UACC-62 melanoma, -53.6% (active). In addition, the growth in the assay on LOX IMVI melanoma is -60% (active); with SK-MEL-28 melanoma, -29.5% (active).

As to `CC(C)Cn1cnc2c(=O)[nH]c(N)nc21`, the growth with DU-145 prostate was 109% (inactive); in the assay on K-562 leukemia, 99.9% (inactive); in the assay on MALME-3M melanoma it was 98.3% (inactive); in the assay with MDA-MB-231 breast it was 114% (inactive); in the assay with RXF 393 renal it was 94.4% (inactive); in the assay on SF-268 CNS, 106% (inactive). Also, the growth is 99.2% (inactive) in the assay with SF-295 CNS; 104% (inactive) in the assay on SF-539 CNS; 84.1% (inactive) in the assay with UACC-257 melanoma; 105% (inactive) in the assay with M14 melanoma; 106% (inactive) in the assay with HCT-15 colon; 79.2% (inactive) in the assay on HT29 colon. The growth with SNB-75 CNS is 84.4% (inactive); with SNB-19 CNS it was 100% (inactive); with U251 CNS, 94.8% (inactive); in the assay with PC-3 prostate, 92.8% (inactive); in the assay on SK-MEL-5 melanoma, 98.9% (inactive); in the assay with UACC-62 melanoma, 103% (inactive). For the same compound, the growth is 97.8% (inactive) with LOX IMVI melanoma and 115% (inactive) in the assay on SK-MEL-28 melanoma.
